According to PubChem BioAssay AID504834 (National Center for Advancing Translational Sciences (NCATS), 2011):
About 22,000 (6.9%) of roughly 320,000 compounds were called active. About 27% were inconclusive and are not listed. This is one part of a sample in which actives are shown more often than they occur. The call rests on the fitted dose curve; in most records, active means well fitted inhibition curve with a large enough effect; inconclusive means small, poorly fitted or top-dose-only effect, or another doubt; inactive means no such curve, though single readings can be large or run the other way.

assay: Primary qHTS for delayed death inhibitors of the malarial parasite plastid, 96 hour incubation; details: P. falciparum luciferase reporter growth; series mostly up to 28.7 µM; activity change, negative = inhibition: at the top concentration
Summary of the method: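 Cell-based qHTS: luciferase-tagged P. falciparum in erythrocytes (2% hematocrit, 0.05% parasitemia final) incubated with compounds for 96 hours, 37 C, 5% CO2; luciferase detection reagent then added and luminescence measured.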
On the % scale 0 is the no-effect control and ±100 the full control effect; potency means the concentration at half of the fitted maximal effect.

Compound	Potency	activity change, negative = inhibition
COc1ccc(C(=O)Oc2ccc(-c3nnco3)cc2)cc1S(=O)(=O)N1CCOCC1		22.5% (inactive)
CCN(CC)S(=O)(=O)c1ccc(N2CCOCC2)c(NC(=O)C2CSC3(C)CCC(=O)N23)c1 (configuration not stated)	10.4 µM (active)	
O=C(Cc1ccsc1)N1CCN(S(=O)(=O)c2cc(C(F)(F)F)cc(C(F)(F)F)c2)CC1		-43.5% (inactive)
Cc1ccc(-c2nc(CS(=O)CC(=O)N3CCN(c4ncccn4)CC3)c(C)o2)cc1 (configuration not stated)		-21.3% (inactive)
CCn1cc(C(=O)N2CCN(Cc3ccc4c(c3)OCO4)CC2)c2cc(OC)c(OC)cc2c1=O		15.9% (inactive)
COc1ccc(Cl)cc1NC(=O)COc1ccc2c(c1)OCO2		-14.3% (inactive)
O=C(OCC(=O)N1CCOCC1)c1ccc(N2CCOCC2)c([N+](=O)[O-])c1		0.0667% (inactive)
CCc1nn(CC(=O)N2CCN(c3cc(C)ccc3C)CC2)c(=O)c2cc3occc3n12		-0.478% (inactive)
CCn1c(C)cc(=O)cc1-c1ccc(Cl)cc1		-8.16% (inactive)
O=C(Cn1cc(C(=O)C2CC2)c2ccccc21)Nc1ccccc1Cl		15.4% (inactive)
O=C(COC(=O)/C=C/c1ccc(OC(F)F)cc1)NC1CCCCC1		7.46% (inactive)
Cc1nc(N)sc1N=Nc1c(C)n(C)n(-c2ccccc2)c1=O		22.2% (inactive)
CC1CC(C)CN(C(=O)CCNC(=O)Cn2cnc3ccccc3c2=O)C1 (configuration not stated)		-3.35% (inactive)
CCCN(C(=O)c1nc2nccc(C)n2n1)c1c(N)n(Cc2ccccc2)c(=O)[nH]c1=O		-13.1% (inactive)
CCOc1ccc(N(CC(=O)NCCc2ccc(OC)cc2)S(C)(=O)=O)cc1		22.2% (inactive)
c1ccc2c(c1)C(=NC1CCCCC1)NC2=NC1CCCCC1	2.94 µM (active)	
CSc1ccc(C(=O)C2CCCN(C(=O)c3ccc(C)nc3)C2)cc1 (configuration not stated)		-19.8% (inactive)
CCN1C(=NCC(C)C)N[C@@H](CCc2ccccc2)[C@H](C(=O)NCC(C)C)[C@H]1C		35.7% (inactive)
O=C(Nc1c(Cl)cccc1Cl)C1CCC1	10.4 µM (active)	
COc1ccc(C(=O)Nc2ccc3c(c2)OCO3)cc1OC		155% (inactive)
COc1nnc(-c2ccc(C)c(S(=O)(=O)N(C)C)c2)c2ccccc12		0% (inactive)
CC(C)(C)NC(=O)C(=O)NCc1ccncc1	3.29 µM (active)	
Cc1ccc(S(=O)(=O)N[C@@H](Cc2ccccc2)C(=O)N2CCC(C(=O)N[C@H](C(=O)O)C(C)O)CC2)cc1 (some centres not stated)		4.81% (inactive)
CCOC(=O)CC(=O)CSc1nc(-c2ccccc2)cc(-c2ccc(Cl)cc2)c1C#N	7.38 µM (active)	
O=C(CN1CCCCCC1)Nc1ccc(Cl)cc1F		39.2% (inactive)
CC(=O)C1=C(O)C(=O)N(c2ccc(Br)cc2)C1c1ccc([N+](=O)[O-])cc1 (configuration not stated)		-0.955% (inactive)

Compound	Potency	activity change, negative = inhibition
CCn1cc(C(=O)OCC(=O)Nc2cccc(C)c2)c(=O)c2ccc(C)nc21		20.8% (inactive)
COc1ccc(NC(=O)CCN2CCCC2)c(OC)c1		-23.8% (inactive)
O=C(NCCCn1ccnc1)c1ccccc1F		-19.5% (inactive)
CSc1nc(C)nc2c1c(=O)n(C)c(=O)n2C		15.9% (inactive)
COC(=O)c1sc(SC)c(S(=O)(=O)C(C)C)c1N/N=C(\C#N)S(=O)(=O)c1ccccn1		1.2% (inactive)
CCc1ccc(CN(C)C(=O)CCc2nnc(-c3ccc(-c4ccccc4)cc3)o2)nc1	11.7 µM (active)	
O=C(COc1ccccc1)Nc1ccc(N2CCN(C(=O)c3cccs3)CC2)cc1		9.01% (inactive)
CN(C)C(=O)c1nc2ccc(Cl)cn2c1CNCc1cccc(OC(F)(F)F)c1		-21% (inactive)
CCC1S/C(=N/N=C/c2ccco2)NC1=O (configuration not stated)		3.41% (inactive)
CSc1nc(C)nc(C2CC2)c1C#N		10.3% (inactive)
O=C(NCC1(N2CCCCC2)CCCCC1)c1ccc(NS(=O)(=O)c2ccc(F)cc2)cc1	10.4 µM (active)	
CC1CSc2nnc(CCc3ccccc3)n21 (configuration not stated)		-5.11% (inactive)
O=C1c2cccc3cccc(c23)C(=O)N1CCCCCc1n[nH]c(=S)o1		21.4% (inactive)
COc1ccc(CCNC(=O)CN2C(=O)CCSc3ccccc32)c(OC)c1		-12.9% (inactive)
COCCCN1C(=O)C(=O)/C(=C(/O)c2ccc(S(=O)(=O)N3CCOCC3)cc2)C1c1ccc(F)cc1 (configuration not stated)		2.37% (inactive)
O=C(COc1ccc(Cl)cc1)NCCS(=O)(=O)N1CCN(c2ccc(F)cc2)CC1		31.9% (inactive)
CCN(C(=O)COC(=O)CCOc1cccc(C)c1)c1c(N)n(Cc2ccccc2)c(=O)[nH]c1=O		25.4% (inactive)
Cc1cc2c(cc1C)N(C(=O)CN1C(=O)c3ccccc3C1=O)C(C)(C)c1ssc(=S)c1-2	8.28 µM (active)	
CCSc1nnc(SCC(=O)NNC(=O)c2ccccc2F)s1		26.7% (inactive)
O=C(O)c1cccc(N=NN2CCCCCC2)c1		49.7% (inactive)
CCOC(=O)c1sc2nc(C)nc(SCC(N)=O)c2c1C		-7.55% (inactive)
O=C(O)CCCC(=O)N1N=C(c2ccco2)CC1c1ccco1 (configuration not stated)		-25.2% (inactive)
CC(=O)O[C@]1(C(C)=O)CC[C@H]2[C@@H]3C=C(C)C4=CC(=O)CC[C@]4(C)[C@H]3CC[C@@]21C	11.7 µM (active)	
CO[C@H]1[C@@H]2C=CO[C@@H](O[C@H]3O[C@@H](CO)[C@H](O)[C@@H](O)[C@@H]3O)[C@@H]2[C@@]2(CO)O[C@@H]12		36.1% (inactive)
CN1/C(=c2/s/c(=C3/C(=O)N(c4ccccc4)NC3=Nc3ccccc3)n(C)c2=O)C(C)(C)c2ccccc21	11.7 µM (active)	
COc1ccc(CNC(=O)CNC(=O)c2sc3ccccc3c2Cl)cc1OC		0.724% (inactive)

Compound	Potency	activity change, negative = inhibition
CCCC(C)C(=O)NCc1ccncc1 (configuration not stated)		0% (inactive)
CCOC(=O)C1=C(O)/C(=C/c2cc(C)n(-c3ccccc3)c2C)N=C1C	0.657 µM (active)	
CN(CC(=O)NNC(=O)CNC(=O)c1ccccc1Cl)S(=O)(=O)c1ccc(Cl)cc1		16.9% (inactive)
c1ccc2cc(CCCc3cc4ccccc4cn3)ncc2c1		33.1% (inactive)
COc1ccccc1NC(=O)CN1CCN(S(=O)(=O)c2ccc(Br)cc2)CC1		31% (inactive)
O=C(/C(=C/c1cccc(Cl)c1)c1nc2ccccc2[nH]1)c1ccccc1	11.7 µM (active)	
CCCC1C(=O)N2C(N(C)C)=Nc3ccc(C)cc3N2C1=O (configuration not stated)		12.4% (inactive)
O=C(Nc1ccccc1N1CCN(C(=O)c2ccccc2)CC1)c1ccco1		-8.23% (inactive)
C/C(=N\Nc1nncc2ccccc12)c1ccc(Cl)c([N+](=O)[O-])c1		64.3% (inactive)
C=CCSc1nnc(NC(=O)c2ccc(NC(C)=O)cc2)s1		14% (inactive)
C[C@H](NC(=O)C1CC(=O)N(c2ccc3c(c2)OCCO3)C1)C(=O)N1CCC(C(=O)O)CC1 (some centres not stated)		-9.53% (inactive)
C/C(=N/NC(=O)c1ccc(Br)o1)c1ccc(C)o1		-27.2% (inactive)
CC(=O)N/C(=C\c1ccc(F)cc1)C(=O)NC(Cc1ccccc1)C(=O)O (configuration not stated)		-1.95% (inactive)
CCOC(=O)c1cc2c(n(-c3ccc(C)cc3)c1=O)CCCC2=O		26.5% (inactive)
Cc1c(C(=O)Nc2cccc(Cl)c2)cn2c(nc3ccccc32)c1C#N	2.94 µM (active)	
COc1ccc(C(=O)n2nc(C)c(Br)c2C)cc1OC		-23.3% (inactive)
Cc1csc2nc(O)c(C(=O)NCCN3CCOCC3)c(=O)n12		12% (inactive)
CCN(CC(=O)Nc1ccc(S(=O)(=O)N2CCCC2)cc1)CC(=O)Nc1cccc(OC)c1		-17% (inactive)
Cn1c(=O)n(C)c2cc(C(=O)Nc3ccc(Br)cc3)ccc21		9.04% (inactive)
O=C(NCCc1ccccc1)C(=O)NCC1OCCN1S(=O)(=O)c1cccs1 (configuration not stated)		8.55% (inactive)
NC(=O)CC(NC(=O)Cc1ccc(Br)cc1)c1ccc(NC2CC3CCC2C3)c([N+](=O)[O-])c1 (configuration not stated)	11.7 µM (active)	
CCN(CC)CCCN=C(N)N		45.7% (inactive)
CC(OC(=O)C1CC(=O)N(Cc2ccccc2)C1)C(=O)Nc1ccccc1[N+](=O)[O-] (configuration not stated)		49.9% (inactive)
O=c1[nH]c(=O)n(Cc2ccco2)c2c1C(C(F)(F)F)(C(F)(F)F)N=C(c1ccco1)N2		38% (inactive)
COc1cccc(-n2c(=S)sc3c(=O)n(-c4ccccc4C)c(SCC(=O)O)nc32)c1		23.6% (inactive)
COc1ccc(-c2csc(Nc3ccc(O)cc3)n2)cc1		37.7% (inactive)

Compound	Potency	activity change, negative = inhibition
COCCN(CCOC)c1nc(N)c2c(N)nc3c(c2c1C#N)CC(=O)N3Cc1ccc(Cl)cc1	2.62 µM (active)	
Cc1cccc(C2C3=C(CCCC3=O)N=C3c4ccccc4C(=O)C32)c1 (configuration not stated)		-12.5% (inactive)
CCN(CC)CCn1c2c(c(SCC(=O)Nc3nc4ccccc4s3)nc1=O)CCCC2	11.7 µM (active)	
Cc1nc2nc(C)c(CCC(=O)N3CCC4(CC3)OCCO4)c(C)n2n1	11.7 µM (active)	
O=C(NCCCN1CCCCC1)C1CCCN(c2ncnc3c2nc2n3CCCCC2)C1 (configuration not stated)		0.744% (inactive)
Cc1cccc(NC(=O)Nc2nnc(-c3ccccc3)o2)c1		4.59% (inactive)
CC(NC(=O)c1ccc(S(=O)(=O)Nc2ccccc2)cc1)c1ccc(S(N)(=O)=O)cc1 (configuration not stated)		-27.8% (inactive)
O=C(O)c1ccc(F)c(S(=O)(=O)Nc2ccccc2)c1		24.9% (inactive)
COc1cccc(NC(=O)CN(C)C(=O)CSCc2nc3scc(-c4cccs4)c3c(=O)[nH]2)c1		28.3% (inactive)
Cc1ccc(S(=O)(=O)N(C)CC(=O)NCCc2c[nH]c3ccccc23)cc1		-12.8% (inactive)
Cc1ccc(C)c(NC(=O)COC(=O)CSc2ccccc2)c1		-20.2% (inactive)
Cc1cc(C)nc(Nc2n[nH]c(-c3ccccc3N)n2)n1		227% (inactive)
COc1ccc(C(=O)N2CCCN(C)CC2)c(OC)c1		-15.6% (inactive)
CC(C)(C)C(=O)COC(=O)c1cc(S(=O)(=O)N2CCCCC2)ccc1N1CCOCC1		19.3% (inactive)
Cc1ccc(S(=O)(=O)N2CCN(C)CC2)cc1C(=O)NC1CCCCC1		-14.8% (inactive)
CS(=O)(=O)c1ccccc1C(=O)Nc1ccc2sccc2c1		35.9% (inactive)
COc1ccc(-c2oc3ncnc(NCCCO)c3c2-c2ccc(OC)cc2)cc1	2.08 µM (active)	
CC1CN(C2CCCCC2)c2nc3c(c(=O)n(C)c(=O)n3C)n2C1 (configuration not stated)		-6.09% (inactive)
CCCCc1ccc(NC(=O)CN2C(=O)NC(Cc3ccccc3)C2=O)cc1 (configuration not stated)		2.93% (inactive)
O=S(=O)(Nc1ccc2nc(N3CCOCC3)sc2c1)c1ccccc1		126% (inactive)
COc1ccc2[nH]c(C(=O)N/N=C/c3cc(OC)c(OC)c(OC)c3)cc2c1	5.86 µM (active)	
COc1ccc(NC(=O)CNC(=O)Cn2ccc3ccccc3c2=O)c(OC)c1		-5.69% (inactive)
Cc1ccnc(NS(=O)(=O)c2ccc(NC(=O)c3oc4ccc(F)cc4c3C)cc2)n1		2.11% (inactive)
Cc1ccc(S(=O)(=O)N(C)c2nc3ccccc3n3c(C(C)C)nnc23)cc1	11.7 µM (active)	
